Screens from PubChem BioAssay.
Rab9 prom act: activators of Rab9 promoter; Huh7 Rab9 promoter-luciferase reporter, luminescence, 24 h; Potency, µM (highest dose often 9.22 µM), inactives show at the highest dose activation, negative = inhibition, actives largely listed as activators; 2.8% of 320,000 active; further: % of control where 0% means no effect; nearly all actives have a fitted effect of over 60% in size
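Measured in stably transfected Huh7 cells bearing a Rab9 promoter–luciferase construct: 24 h compound treatment at 37 °C, followed by luminescence detection.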
SMN2 splice up: SMN2 splice variant enhancement | 2.8% of 210,000 active | AID 1458 | Potency, µM (doses to about 46.1 µM), for inactives: top-dose activity change, positive = activation, actives largely listed as activators | HEK293 SMN2-luciferase splicing reporter, luminescence, 30-36 h; further: % of control where 0% means no effect; nearly all actives have a fitted effect of over 55% in size
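qHTS luciferase splicing reporter: luminescence rises when SMN2 exon 7 is included in transfected HEK293 cells. Compound exposure lasted 30-36 h at 37C, with 4.5 mM final sodium butyrate as control, followed by a ONE-Glo read.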
FLuc counter: inhibits or activates purified firefly luciferase, miR-21 counter-screen; 6.9% of 360,000 active; Potency, µM (top dose mostly 57.5 µM), for inactives: top-dose activity change, negative = inhibition, usual class: inhibitors; purified FLuc, Km substrates, luminescence inhibition; AID 588342; P08659;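 further: plate controls were vehicle for no effect and reference inhibitor for full effect; nearly all actives have a fitted effect of over 55% in size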
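Purified P. pyralis luciferase (10nM final) with 10uM D-luciferin and 10uM ATP (Km levels) in 50mM Tris acetate pH 7.5, 10mM Mg acetate, 0.01% Tween-20, 0.05% BSA; qHTS 6-point titration, ~60 µM downward; luminescence read.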
NPC1 promoter act: activates the NPC1 promoter; AID 485313; Potency, µM (titrated, usually from 9.22 µM), for the others: at the top dose activation, usual class: activators; 2.4% of 320,000 active; Huh7 NPC1 promoter luciferase reporter, 24 h; further: % of control where 0% means no effect; nearly all actives have a fitted effect of over 60% in size
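Quantitative HTS used a cell-based reporter: Huh7 cells stably bearing the NPC1 promoter upstream of luciferase were treated with compounds for 24 h, and promoter activation was read as luminescence.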
ELG1 genotoxic: induces genotoxicity in HEK293T cells with luciferase-tagged ELG1; HEK293T ELG1-luciferase reporter, luminescence, 16 h; Potency, µM (series often up to 46 µM), without a hit: at the highest dose activity change, positive = activation, actives largely listed as activators; 1.3% of 330,000 active; AID 504466; further: % of control where 0% means no effect; nearly all actives have a fitted effect of over 60% in size
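ELG1-luciferase HEK293T cells, 2,000/well; compound pinned in; 16 hr, 37 °C, 5% CO2; ONE-Glo, 30 min RT; luminescence on CCD imager.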
ELG1 DNA repair: ELG1-dependent DNA repair inhibition; HEK293T ELG1-luciferase reporter, luminescence, 16 h; DNA damage induced by 5-fluorouridine; Potency, µM (doses to about 46.1 µM), without a hit: at the top dose activity change, negative = inhibition, usual class: inhibitors; 2.3% of 330,000 active; AID 504467; further: on the % scale 0 is the no-effect control and ±100 the full control effect; nearly all actives have a fitted effect of over 55% in size
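5-Fluorouridine DNA damage + compound/DMSO, 2,000 cells/well, 16 h, 37 °C/5% CO2. ONE-Glo, 30 min RT, luminescence. Readout = decrease in reporter signal.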
ELG1 FLuc counter: luciferase inhibition in cell-free luciferin readout for ELG1 hits; shares compounds with ELG1 DNA repair; cell-free firefly luciferase luminescence counter-screen, ViewLux; Potency, µM (series often up to 46.1 µM), for the others: at the highest dose activity change, negative = inhibition, hits mostly inhibitors; 3% of 350 active; further: on the % scale 0 is the no-effect control and ±100 the full control effect
ELG1 Luc conf: confirmation of human ELG1-dependent DNA repair inhibitors; shares compounds with ELG1 DNA repair; AID 624248; HEK293T ELG1-luciferase levels, luminescence; cells co-treated with 5-fluorouridine; 68% of 670 active; Potency, µM (top dose mostly 46.1 µM), without a hit: at the top dose activity change, negative = inhibition, usual class: inhibitors; further: on the % scale 0 is the no-effect control and ±100 the full control effect; nearly all actives have a fitted effect of over 55% in size
ELG1 MMS Luc: MMS-stimulated human ELG1 repair inhibition, confirmed; shares compounds with ELG1 DNA repair; HEK293T luciferase-tagged ELG1 level, MMS stimulated; Potency, µM (doses to about 46.1 µM), for the others: at the top dose activity change, negative = inhibition, usual class: inhibitors; 53% of 670 active; further: on the % scale 0 is the no-effect control and ±100 the full control effect; nearly all actives have a fitted effect of over 60% in size
ELG1 5FU viab: confirmation of ELG1 repair inhibitors: viability with 5FU. shares compounds with ELG1 DNA repair. Potency, µM (top dose mostly 46.1 µM), for the others: at the top dose activity change, negative = viability loss, actives largely listed as cytotoxic. cell viability with 5-FU, ELG1-dependent repair. 670 tested, under 10 active;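 further: ELG1-luc HEK293T cells cotreated with 5-fluorouridine at 10 µM final; viability measured 16 h after compound addition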
ELG1 MMS viab: confirmation of ELG1 repair inhibitors: viability with MMS; shares compounds with ELG1 DNA repair; Cell viability with MMS, ELG1-dependent DNA repair; Potency, µM (series often up to 46.1 µM), without a hit: top-dose activity change, negative = viability loss, actives largely listed as cytotoxic; 33% of 670 active; AID 624251;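 further: ELG1-luc HEK293T cells co-treated with 10 µM MMS; viability read 16 h after compound addition; on the % scale 0 is the no-effect control and ±100 the full control effect; nearly all actives have a fitted effect of over 60% in size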
Cell viab unstim: affects unstimulated cell viability, ELG1 hit counter-screen; cell viability counter-screen, unstimulated, luminescence; 8% of 900 active; AID 624252; shares compounds with ELG1 DNA repair; Potency, µM (highest dose often 45.9 µM), for the others: at the top dose activity change, negative = loss of viability, most hits filed as cytotoxic;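 further: compound exposure lasted 16 hours before reading; on the % scale 0 is the no-effect control and ±100 the full control effect; nearly all actives have a fitted effect of over 55% in size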
FLuc enzyme: firefly luciferase inhibition counter-screen. shares compounds with ELG1 DNA repair. purified firefly luciferase, luminescence counter-screen. Potency, µM (top dose mostly 57.5 µM), without a hit: at the highest dose activity, negative = inhibition, actives largely listed as inhibitors. 10% of 350 active. AID 624253; further: on the % scale 0 is the no-effect control and ±100 the full control effect
* = called active by the depositor; u = inconclusive; x = no result given; ! = not active in a repeat; [ ] = dose if it differs, or a comment. In the library only some 9.2% were active in any assay of this set; here they are far more common. The call rests on the fitted dose curve; in most records, active means well fitted curve in the direction sought with a large enough effect; inconclusive means small, poorly fitted or top-dose-only effect, or another doubt; inactive means no such curve, though single readings can be large; an effect the other way counts as inactive or inconclusive. Potency means the concentration at half of the fitted maximal effect.

SMILES	Rab9 prom act	SMN2 splice up	FLuc counter	NPC1 promoter act	ELG1 genotoxic	ELG1 DNA repair	ELG1 Luc conf	ELG1 MMS Luc	ELG1 5FU viab	ELG1 MMS viab	Cell viab unstim	others
O=C(Cn1c(=O)n(Cc2ccco2)c(=O)c2oc3ccccc3c21)Nc1ccc(F)cc1F	x	x	5%	x	x	x	x	x	x	x	x
CCC[N+]1(CC#CCC(c2ccccc2)c2ccccc2)CCCCC1	-44%	x	1%	-34%	-12%	2.3µM*	u	2.2µM*	-7%	2.8µM*	u
COc1ccc(CNC(=O)/C=C/c2cc([N+](=O)[O-])ccc2OC(F)F)cc1	1%	-6%	3%	-2%	-1%	-24%	x	x	x	x	x
CN(C)c1ccnc2sc(C(N)=O)c(N)c12	13%	1%	-6%	17%	-25%	0.82µM*	1.3µM*	4.5µM*	6%	1%	-5%	ELG1 FLuc counter=u;FLuc enzyme=0%
COc1ccccc1N1CCN(C(=O)Cn2nc3n(C)c4ccccc4n3c(=O)c2=O)CC1	-5%	9%	3%	0%	1%	9%	x	x	x	x	x
O[C@H]([C@H](O)[C@@H](O)c1nc2ccccc2[nH]1)[C@@H](O)c1nc2ccccc2[nH]1	x	-5%[9.22 µM]	x	x	x	x	x	x	x	x	x
O=C(c1cnn(C(=O)c2ccco2)c1)c1ccccc1O	x	x	x	x	-1%	-15%	x	x	x	x	x
O=C1NC(c2ccncc2)Nc2ccccc21 (stereo not given)	-1%	x	-1%	0%	1%	5%	x	x	x	x	x
O=C(O)c1cc(NC(=O)c2cccc(N3C(=O)c4ccccc4C3=O)c2)cc(C(=O)O)c1	6%	x	-13%	-4%	3%	10%	x	x	x	x	x
Cc1ccc(C)c(OCC(=O)O/N=C(\N)c2cccnc2)c1	11%	x	-18%	-1%	4%	u	x	x	x	x	x
COc1ccc(N(C)C(=O)c2cn(CC(C)C)c(=O)c3cc(OC)c(OC)cc23)c(OC)c1	-2%	x	1%	1%	0%	1.5µM*	1.8µM*	-17%	u	-1%	u	ELG1 FLuc counter=5%;FLuc enzyme=6%
COc1ccc(NC(=O)c2oc3ccccc3c2NC(=O)c2cc3ccccc3o2)cc1	x	-5%	u	x	x	x	x	x	x	x	x
COc1ccc(CCNC(=O)Cc2ccc(OCc3ccccc3)c(OC)c2[N+](=O)[O-])cc1OCc1ccccc1	-1%	-34%	-1%	-2%	-7%	u	x	x	x	x	x
COc1ccc(C(=O)Nc2cnn(Cc3c(F)cccc3Cl)c2)cc1OC	16%	x	19µM*	19%	5%	u	1%	34%	u	10%	5%
Cc1ccccc1CNCc1c(C(=O)O)c(C)n(Cc2ccc(F)cc2Cl)c1C	x	8%	0%	x	x	x	x	x	x	x	x
CSC1=N/C(=C\c2ccc(C)s2)C(=O)S1	-4%	11%	-3%	0%	3%	6%	x	x	x	x	x
CCN(CC)CCCNc1oc(/C=C/c2ccc(OC)c(OC)c2)nc1C#N	x	3%	-3%	x	x	x	x	x	x	x	x
S=c1[nH]nc(C2CCCCC2)n1/N=C/c1ccncc1	16%	-37%	-3%	23%	-23%	1.2µM*	2.5µM*	11µM*	-3%	-5%	-4%
Cc1cccc(CC(=O)NCc2nc3cccnc3n2Cc2ccc(F)cc2)c1	x	x	-4%	x	x	x	x	x	x	x	x
COc1ccc(-c2cc(C(F)(F)F)n3ncc(C(=O)NCc4ccco4)c3n2)cc1	-1%	-19%	5%	-6%	7%	1.3µM*	1.8µM*	u	u	-8%	-12%	ELG1 FLuc counter=0%;FLuc enzyme=-12%
CCOC(=O)C1CCN(c2cc3c(cc2NC(=O)c2ccc(F)cc2)n(C)c(=O)n3C)CC1	11%	x	5%	17%	-7%	2.3µM*	2.5µM*	14µM*	u	25µM*	25µM*!	ELG1 FLuc counter=-12%;FLuc enzyme=-3%
CCc1ccccc1NC(=O)CN1CCN(CC(=O)Nc2cc(C)ccc2OC)CC1	-15%	x	1%	-1%	-12%	1.6µM*	u	2.2µM*	7%	2.5µM*	-7%
